# High-throughput results as filed in PubChem BioAssay.
# DT40 TDP1 CPT: qHTS for Inhibitors of human tyrosyl-DNA phosphodiesterase 1 (TDP1): qHTS in cells in presence of CPT; chicken DT40 Tdp1-/-;hTDP1 cells + 20 nM CPT, ATP luminescence, 48 h; Potency, µM (highest dose often 46.2 µM), inactives show at the highest dose activity change, negative = growth inhibition, usual class: inhibitors; actives 12% (n = 420,000); AID 686979, 2013; further: potency means the concentration at half of the fitted maximal effect; nearly all actives have a fitted effect of over 55% in size
#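 Chicken DT40 Tdp1-/- cells stably complemented with human TDP1 were seeded at 400 cells/well in medium containing 20 nM camptothecin, exposed to pin-transferred compounds, and grown at 37 °C for at least 48 hr. Viability was read as ATP luminescence.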
# HT1080 IDH1KD tx: qHTS for induction of synthetic lethality in tumor cells producing 2HG: qHTS for the HT-1080-IDH1KD cell line. HT-1080 IDH1 knockdown viability, ATP luminescence, 48 h. Potency, µM (top dose mostly 46.1 µM), for inactives: top-dose activity, negative = toxicity, most hits filed as cytotoxic. actives 2% (n = 360,000);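 further: potency means the concentration at half of the fitted maximal effect; 0% = DMSO wells and -100% = cell-free medium wells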
#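 CellTiter-Glo luminescence after 48 h compound exposure at 37 degrees C of IDH1-knockdown HT-1080 cells in 5% FBS RPMI. %Activity scaled between DMSO wells and cell-free media wells, with curves fitted and assigned curve classes.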
# IL1B secr inh: qHTS for Inhibitors of Inflammasome Signaling: IL-1-beta AlphaLISA Primary Screen; THP-1 LPS/ATP IL-1B secretion, AlphaLISA, 16 h; stronger effect = lower value; activity change, % at 57.5 µM; actives 4.7% (n = 360,000); AID 743279, 2014; in the data active means activity change below about -50%; inconclusive means mostly about -30% to -49%
#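 Secreted IL-1B measured by AlphaLISA bead assay after 16 h compound exposure of THP-1 cells; compounds (final up to 57.5 uM) added 1 h before LPS (250 ng/mL) and ATP (1.25 mM) stimulation; lower signal means less secretion.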
# HT1080NT lethal: qHTS for induction of synthetic lethality in tumor cells producing 2HG: qHTS for the HT-1080-NT fibrosarcoma cell line; actives 1.6% (n = 360,000); HT-1080-NT fibrosarcoma viability, CellTiter-Glo ATP luminescence, 48 h; Potency, µM (top dose mostly 46.1 µM), for inactives: at the top dose activity, negative = less viability, actives largely listed as cytotoxic;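 further: NT is the 2HG producing partner of a matched IDH1 knockdown line; potency means the concentration at half of the fitted maximal effect; 0% = DMSO-treated cells and -100% = media-only wells without cells; nearly all actives have a fitted effect of over 55% in size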
#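 750 cells/well, RPMI + 5% FBS; 2 h settle, compound pin-transfer, 48 h at 37 degrees C. CellTiter-Glo 10 min RT, luminescence. Normalized to DMSO and media-only wells.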
# TDP1 cell noCPT: qHTS for Inhibitors of human tyrosyl-DNA phosphodiesterase 1 (TDP1): qHTS in cells in absence of CPT; DT40 Tdp1-/- hTDP1 cells, no CPT, ATP luminescence, 48 h; Potency, µM (titrated, usually from 46.2 µM), for inactives: at the highest dose activity change, negative = growth inhibition, usual class: inhibitors; actives 15% (n = 420,000); AID 686978, 2013; further: potency means the concentration at half of the fitted maximal effect; nearly all actives have a fitted effect of over 55% in size
#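 No-CPT arm: Tdp1-/-;hTDP1 DT40 cells (400/well) plus compounds, incubated ≥48 hr at 37 °C. Readout CellTiter-Glo luminescence.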
# An asterisk follows results filed as active; ? = inconclusive; . = not tested or not shown; ! = not confirmed by another sample; [ ] = another dose, or the depositor's remark. Sampled rows, rich in hits. Any-hit rate of the full collection: about 19%. Unless noted, the call rests on the fitted dose curve; in most records, active means well fitted curve in the direction sought with a large enough effect; inconclusive means small, poorly fitted or top-dose-only effect, or another doubt; inactive means no such curve, though single readings can be large; an effect the other way counts as inactive or inconclusive. Unless noted, on the % scale 0 is the no-effect control and ±100 the full control effect.
SMILES,DT40 TDP1 CPT,HT1080 IDH1KD tx,IL1B secr inh,HT1080NT lethal,TDP1 cell noCPT
CN1/C(=C/C2CC(=O)NC2=O)C(C)(C)c2ccccc21 (centres undefined),-4.6%,-21.0%,39.1,-13.7%,-9.9%
Cc1cccc(NC(=S)NNC(=O)c2ccc(O)cc2O)c1C,23.7%,-17.6%,8.5,-0.3%,1.6%
Cc1ccc(OCC(=O)Nc2nc(-c3ccccn3)cs2)c(C)c1,?,-24.0%,45.1,-13.9%,?
O=S(=O)(NCCN1CCOCC1)c1ccc(F)c(Cl)c1,18.4µM*,19.0%,-1.0,16.2%,16.4µM*
Cn1c2ccccc2c(=O)c2c(=O)n(C3CCCCCC3)c(C3CCCCC3)nc21,14.6µM*,3.6%,27.7,0.5%,13µM*
Cn1c(=O)[nH]c(=O)c2c1nc(SCC(=O)O)n2Cc1ccccc1,3.7%,3.3%,5.7,4.3%,3.5%
O=C(COc1ccc(F)cc1)Nc1nc(-c2ccccn2)cs1,7.31µM*,?,21.3,-19.9%,7.31µM*
CCOC(=O)N/N=C(\C)c1ccc(-n2cnnn2)cc1,-0.5%,19.4%,22.0,10.6%,10.6%
COc1ccc(OC)c(NS(=O)(=O)c2ccc(NC(=O)c3ccc(NS(C)(=O)=O)cc3)cc2)c1,-21.9%,8.1%,5.1,0.7%,-7.8%
CC1CC(C)CN(CCCNC(=O)c2nn(C)c3c2CS(=O)(=O)c2ccccc2-3)C1 (centres undefined),-8.8%,-0.7%,2.4,-3.3%,1.3%
CCCCCCSc1cc(-c2nc3ccc(C)cn3c2NCc2ccccc2)ccc1OC,23.1µM*,?,-50.9*!,?,9.2µM*
CCOC(=O)C(=CNc1ccc(NC2=NCC(C)(C)S2)cc1)C(=O)OCC,18.4µM*,-1.8%,?,-14.9%,9.2µM*
COc1ccc(C2=NN(C(=O)CCC(=O)O)C(c3ccc(OC)cc3)C2)cc1 (centres undefined),6.6%,0.2%,13.3,1.2%,8.1%
C[C@@H]1C[C@H]2[C@@H]3C[C@H](F)C4=CC(=O)C(Cl)=C[C@]4(C)[C@@]3(F)[C@@H](O)C[C@]2(C)[C@@]1(O)C(=O)CO,?,.,.,.,16.8µM*
Nc1nn(-c2ccccc2)c(N)c1N=Nc1ccccc1F,9.2µM*,5.8µM*,-54.5*,8.2µM*,13µM*
CCN(CC)CCNC(=O)c1cc(-c2cccnc2)nc2ccc(S(=O)(=O)N3CCC(C)CC3)cc12,?,-7.0%,-98.8*,-13.2%,?
COc1cccc(C(=O)C2CCCN(C(=O)c3cccc(C#CC(C)(C)O)c3)C2)c1 (centres undefined),?,-20.8%,-14.8,-5.6%,?
Cc1cccn2c(=O)c(C(=O)NC3CCCCC3)c(O)nc12,18.4µM*,0.5%,-3.4,4.9%,18.4µM*
CN1CCCc2cc(/C=C/c3ccnc4ccccc34)ccc21,11.2µM*,.,.,.,14.1µM*
CC(C)CC(=O)O/N=C1\C(=O)N(c2ccccc2)c2ccccc21,20.6µM*,-0.2%,-64.1*,1.0%,23.1µM*
O=C(CCN1C(=O)/C(=C/c2ccccc2Cl)SC1=S)N1CCCC1,9.2µM*,?,-64.1*,?,6.51µM*
Cc1cc(C(=O)N/N=C/c2ccc[nH]2)n[nH]1,-4.7%,-0.8%,-3.3,25.7%,-12.7%
CCc1ccc2nc(N(CCCN(C)C)C(=O)c3ccc(S(=O)(=O)N4CCCC4)cc3)sc2c1,?,-28.3%,-13.0,-29.2%,?
